Experimental data: the supplement of paper PMC6555819

Tests used:
Test in all cases: PBM binding z-score (relative to random genomic background probes); higher = stronger binding; sequences stand for … in GC…GCGATTGACAGCGTAGAATGAAGG
[1] = tested on: PPARg:RXRa DBDmut IVT, anti-RXR (DBD mutation: RXRa K156A/R161A, NR concentration 270 nM, RXRa partner concentration 90 nM)
How it was run: (§1)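 On custom Agilent 4×180K arrays, double-stranded probes with 34-nt variable regions carried direct-repeat seeds, single-nucleotide variants, half-site ablations or random human genomic background. Ligand-free nuclear receptor dimers were applied for 1 h, and binding was read with antibodies against each partner (one per run). Binding z-scores come from regression-normalized fluorescence, with the random background probes as reference.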

[2] = tested on: PPARg:RXRa IVT, anti-PPARg (NR concentration 270 nM, RXRa partner concentration 90 nM)
How it was run: as §1

[3] = tested on: PPARg DBDmut:RXRa IVT, anti-PPARg (DBD mutation: PPARg1 K132A/R137A, NR concentration 270 nM, RXRa partner concentration 90 nM)
How it was run: as §1

[4] = tested on: PPARg DBDmut IVT, anti-PPARg (DBD mutation: PPARg1 K132A/R137A, NR concentration 270 nM)
How it was run: as §1

[5] = tested on: PPARg homodimer (NR concentration 180 nM)
How it was run: as §1

[6] = tested on: PXR:RXRa (NR concentration 270 nM, RXRa partner concentration 90 nM)
How it was run: as §1

[7] = tested on: PXR homodimer (NR concentration 270 nM)
How it was run: as §1

[8] = tested on: RARa:RXR (NR concentration 270 nM, RXRa partner concentration 90 nM)
How it was run: as §1

[9] = tested on: RARa homodimer (NR concentration 270 nM)
How it was run: as §1

[10] = tested on: RARb:RXRa (NR concentration 270 nM, RXRa partner concentration 90 nM)
How it was run: as §1

[11] = tested on: RARb homodimer (NR concentration 270 nM)
How it was run: as §1

[12] = tested on: RARg:RXRa (NR concentration 270 nM, RXRa partner concentration 90 nM)
How it was run: as §1

[13] = tested on: RARg homodimer (NR concentration 270 nM)
How it was run: as §1

[14] = tested on: RXRa DBDmut IVT, anti-RXR (DBD mutation: RXRa K156A/R161A, NR concentration 90 nM)
How it was run: as §1

[15] = tested on: RXRa homodimer (NR concentration 180 nM)
How it was run: as §1

[16] = tested on: THRa:RXRa (NR concentration 90 nM, RXRa partner concentration 90 nM)
How it was run: as §1

[17] = tested on: THRa homodimer (NR concentration 90 nM)
How it was run: as §1

[18] = tested on: VDR:RXRa (NR concentration 270 nM, RXRa partner concentration 90 nM)
How it was run: as §1

[19] = tested on: VDR homodimer (NR concentration 270 nM)
How it was run: as §1

| Sequence | PBM binding z-score [1] | PBM binding z-score [2] | PBM binding z-score [3] | PBM binding z-score [4] | PBM binding z-score [5] | PBM binding z-score [6] | PBM binding z-score [7] | PBM binding z-score [8] | PBM binding z-score [9] | PBM binding z-score [10] | PBM binding z-score [11] | PBM binding z-score [12] | PBM binding z-score [13] | PBM binding z-score [14] | PBM binding z-score [15] | PBM binding z-score [16] | PBM binding z-score [17] | PBM binding z-score [18] | PBM binding z-score [19] |
| --- | --- | --- | --- | --- | --- | --- | --- | --- | --- | --- | --- | --- | --- | --- | --- | --- | --- | --- | --- |
| CGAACTAGATCATCCAGGACAGTGAATACATTGA | 2.02 | 1.22 | 0.762 | 0.684 | 0.315 | -0.222 | 0.306 | 0.105 | 1.19 | -0.2 | 0.254 | 0.0804 | 0.347 | 0.701 | -0.151 | 1.13 | 1.14 | 0.286 | 0.494 |
| TAGCCTAGGTGATGCGGGCCAGTATAGTGTCGGC | -0.174 | 0.433 | -0.831 | -0.995 | -1 | -0.852 | -0.76 | -0.959 | -0.718 | -0.225 | -0.307 | -0.331 | -0.372 | -1.62 | -0.304 | -0.285 | -0.885 | -0.796 | -1.22 |
| CCTACTGGGCCAACGGTCATTGATTCCAATGCTC | 3.68 | 4.73 | -0.311 | -0.326 | 0.249 | -0.304 | 0.00743 | -0.143 | -0.558 | 1.37 | 1.45 | 0.293 | 0.841 | -0.454 | -0.191 | -0.306 | -0.382 | -0.502 | -0.141 |
| GCAGACAGGTGAAACGCAGGTACCTCAGGGTGGC | 0.673 | 0.204 | -1.1 | -1.9 | -1.33 | -0.784 | -0.782 | -0.474 | -1.48 | 0.346 | -0.353 | 0.0657 | 0.145 | -0.949 | 0.343 | 0.295 | -0.722 | -0.756 | -0.935 |
| CCTACTGGGCCCAGGTCATTGATCAGTCAAAGCA | -0.465 | 1.3 | -0.756 | -1.2 | 0.811 | 1.72 | 0.241 | 2.05 | 0.064 | 1.95 | 2.14 | 2.06 | 1.28 | -0.46 | 1.47 | 2.93 | 2.15 | 1.7 | 1.25 |
| CTCAAAAGGTCGGTTGAGGTGAGTATACGGATAA | -0.129 | 1.12 | 0.328 | 0.889 | 0.591 | 3.26 | 0.191 | 2.82 | -0.384 | 3.4 | 2.58 | 2.78 | 2.85 | 0.765 | 2.66 | 5.22 | 1.15 | 2.54 | 0.384 |
| ATATATAGGTTACATCCGGGTCATTCAGGCTATG | 7.41 | 7.26 | 3.67 | 2.9 | 2.67 | 4.12 | 2.95 | 4.05 | 1.77 | 2.51 | 3.34 | 4.2 | 2.64 | 1.57 | 3.51 | 4.03 | 2.74 | 4.58 | 3.65 |
| CGAACTAGGTCAGGACAGGACAGTGAAGGATGAT | 7.58 | 7.47 | 1.64 | 0.603 | 0.819 | 1.25 | -0.213 | 0.766 | -0.133 | 3.44 | 2.54 | 2.87 | 4.34 | 0.359 | 1.59 | 3.71 | 1.28 | 0.943 | -0.189 |
| CTTGAAAGGTCGGTTGAGGTGAGTATACGGATAA | 0.154 | 0.996 | -0.0609 | 0.067 | 0.811 | 3.33 | 0.421 | 2.5 | -0.0411 | 2.97 | 2.58 | 2.6 | 2.68 | 1.35 | 2.5 | 4.93 | 1.42 | 2.66 | 0.867 |
| GTTATTAGTTGAAAGGGCAACCGAATGATTCTCG | 1.31 | 1.82 | 1.34 | 1.6 | 3.38 | 1.26 | 1.4 | 1.87 | 3.11 | 2.55 | 2.41 | 1.75 | 1.95 | 1.16 | 1.64 | 1.18 | 0.669 | 1.24 | 1.55 |
| CGAACTAGGTCATTGACATGACAGTGAATAGTAA | 8.34 | 8.44 | 3.7 | 2.52 | 1.93 | 1.45 | -0.208 | 2.28 | 0.896 | 3.62 | 2.55 | 3.68 | 4.2 | 2.17 | 2.84 | 2.68 | 0.792 | 2.16 | 1.36 |
| ACTAGCAGCCCAAGTTTGGGTCACTCAAACAAAG | -0.54 | 0.157 | -0.825 | -0.894 | 0.227 | 0.606 | -0.424 | 1.19 | -0.533 | 0.813 | 1.74 | 0.618 | 0.518 | -0.56 | 0.612 | 2.1 | 1.15 | 0.327 | -0.0283 |
| AGAATGAGGTTATTAAGATGAGGGAATTGCGGTC | 2.83 | 1.97 | 1.19 | 0.341 | 1.28 | 1.03 | 0.85 | 1.22 | 1.23 | 1.41 | 0.734 | 1.15 | 0.922 | 1.9 | 1.87 | 2.08 | 0.746 | 1.15 | 1.16 |
